# Assay results: PubChem BioAssay AID624330 (Southern Research Specialized Biocontainment Screening …, 2012)
# The campaign covered roughly 340,000 compounds. About 2,100 (0.62%) were called active. Only a sample is shown. Entries with a potency or affinity are not part of this list. A number with no mark means an inactive call.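 The calls were made as follows: active = first-screen hits whose inhibition reached a set limit at any dose in the follow-up dose series; inconclusive = inhibition above the set first-screen limit but never retested; inactive = the rest.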
# Molecular target: Rac GTPase-activating protein 1 (Homo sapiens) (UniProt Q9H0H5)
# Experiment: MgcRacGAP GTPase-activating activity inhibitors, confirmation, biochemical, ADP Hunter fluorescence, primary and confirmatory (AID 624330);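 also: fluorescence reports GDP produced by GAP-driven GTP hydrolysis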
# Conditions: MgcRacGAP-stimulated Rac1 GTP hydrolysis, at 30 µM, hits give high values, GST-tagged Rac1 F28L mutant substrate
# Rac GTPase-activating protein 1 (Homo sapiens), sequence (Q9H0H5 whole entry, looked up): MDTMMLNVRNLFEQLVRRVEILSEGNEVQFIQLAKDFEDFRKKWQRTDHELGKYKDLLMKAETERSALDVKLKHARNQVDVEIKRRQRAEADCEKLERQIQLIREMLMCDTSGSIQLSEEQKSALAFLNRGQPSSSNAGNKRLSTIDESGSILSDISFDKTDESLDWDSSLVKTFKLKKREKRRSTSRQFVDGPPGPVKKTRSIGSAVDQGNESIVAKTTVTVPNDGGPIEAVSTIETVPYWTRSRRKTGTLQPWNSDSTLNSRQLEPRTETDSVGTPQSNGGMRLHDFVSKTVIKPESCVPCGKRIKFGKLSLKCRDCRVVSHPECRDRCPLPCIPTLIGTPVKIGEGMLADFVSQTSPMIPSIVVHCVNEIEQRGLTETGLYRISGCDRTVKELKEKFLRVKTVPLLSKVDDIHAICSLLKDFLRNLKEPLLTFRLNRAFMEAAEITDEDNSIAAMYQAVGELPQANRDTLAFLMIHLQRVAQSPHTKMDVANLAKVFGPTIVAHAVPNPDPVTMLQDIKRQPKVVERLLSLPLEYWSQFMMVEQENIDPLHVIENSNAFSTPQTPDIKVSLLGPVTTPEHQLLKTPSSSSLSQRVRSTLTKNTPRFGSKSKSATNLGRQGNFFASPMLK
row,Structure (SMILES),inhibition [%]
1,O=C(OCc1ccccc1)/C(=C/c1cccc2ccccc12)NC(=O)c1ccccc1,4.32
2,N#CC1=C(c2ccc(-c3ccccc3)cc2)COC1=O,7.38
3,CCc1ccc(NC(=O)N2CCN(c3ccc(F)cc3)CC2)cc1,2.99
4,CC(C)c1ccc(C(=O)Nc2ccc(N3CCOCC3)cc2)cc1,7.63
5,CC(=O)N1CCN(c2ccc(NC(=O)c3ccc(F)cc3)cc2)CC1,13.2
6,CC(=O)N1CCN(c2ccc(NC(=O)C(c3ccccc3)c3ccccc3)cc2)CC1,3.06
7,CCc1ccc(NC2CC(=O)N(c3ccc(OC)cc3OC)C2=O)cc1 (stereo not drawn),4.67
8,COc1cccc(N2C(=O)CC(Nc3ccc(N4CCOCC4)cc3)C2=O)c1 (stereo not drawn),20.1
9,CC(C)c1ccc(S(=O)(=O)Nc2ccc(N3CCOCC3)cc2)cc1,8.59
10,CC(=O)N1CCN(c2ccc(NC(=O)c3ccccc3)cc2)CC1,11.9
11,O=C(CSc1nnc(-c2cccnc2)o1)Nc1ccc(F)cc1,13.2
12,Clc1nc(-c2ccccc2)c2ccccc2n1,10.5
13,CC(=O)c1cc(Cc2csc(C(C)=O)c2)cs1,1.28
14,CN(C(=O)COC(=O)c1cccs1)c1c(N)n(Cc2ccccc2)c(=O)[nH]c1=O,4.09
15,Cc1cc(=O)oc2c3c(cc(OCC(=O)NC(Cc4ccc(Cl)cc4)C(=O)O)c12)OC(C)(C)CC3 (stereo not drawn),6.3
16,O=C(NCc1ccccc1)NC(=O)c1ccncc1,8.08
17,O=C1NC(=S)NC1Cc1ccc(O)cc1 (stereo not drawn),7.3
18,CCn1ccnc1CN1CCCCC1C(=O)Nc1ccc(Oc2cccnc2)cc1 (stereo not drawn),10.9
19,O=C1CC(Nc2ccc(N3CCOCC3)cc2)C(=O)N1CCc1ccccc1 (stereo not drawn),14.7
20,O=C1CC(Nc2ccccc2)C(=O)N1Cc1ccccc1 (stereo not drawn),7.76
21,CC(=O)Nc1ccc(NCc2cccs2)cc1,31.6

row,Structure (SMILES),inhibition [%]
1,O=C(O)c1ccc(NCc2cccs2)cc1,-0.42
2,Cc1cccc(CNc2ccc(S(=O)(=O)N3CCCCC3)cc2)c1,2.94
3,CC(=O)N1CCN(c2ccc(NC(=O)c3cccc(C)c3)cc2)CC1,-9.43
4,CC1CCN(Cc2cc(=O)oc3ccc(C(C)C)cc23)CC1,5.26
5,O=S(=O)(N/N=C1\CC(c2ccccc2)Oc2ccccc21)c1ccccc1 (stereo not drawn),-7.41
6,COc1ccccc1CNC1CCN(Cc2ccccc2)CC1,-3.78
7,Fc1ccc(CNC2CCN(Cc3ccccc3)CC2)cc1,-1.76
8,Oc1ccc(/C=N/Nc2ccccc2)cc1,12.9
9,COc1ccc(/C=N/Nc2nc(C)cc(-c3ccccc3)n2)cc1OC,11.1
10,C/C(=N\Nc1nc2ccccc2nc1C)c1ccccc1O,-0.02
11,Cc1cc(-c2ccccc2)nc(N/N=C/c2ccccc2F)n1,2.38
12,Cc1cc(-c2ccccc2)nc(N/N=C/c2ccc([N+](=O)[O-])cc2)n1,6.88
13,COc1ccc(O)c(/C=N/Nc2nc(C)cc(-c3ccccc3)n2)c1,3.11
14,Cc1cc(-c2ccccc2)nc(N/N=C/c2cccnc2)n1,3.86
15,Cc1cc(-c2ccccc2)nc(N/N=C/c2ccccc2)n1,4.11
16,CCOC(=O)CN1C(=O)S/C(=C/c2ccc(C)o2)C1=O,13.6
17,O=C(CN(CC1CCCO1)C(=O)CCC(=O)Nc1nccs1)NCC1CCCO1 (stereo not drawn),-9.34
18,O=C1CCc2cc(S(=O)(=O)Nc3cccc(F)c3)cc3c2N1CC3,4.84
19,O=C(NCC(c1cccs1)N1CCOCC1)c1cc(S(=O)(=O)N2CCOCC2)c(Cl)cc1Cl (stereo not drawn),2.31
20,Cc1occc1-c1nnc(SCCCC(=O)c2ccc(F)cc2)n1C,14.1
21,NNC(=S)NCCc1ccccc1,6.19

row,Structure (SMILES),inhibition [%]
1,CC(C(=O)N1CCc2ccccc21)N1CCN(c2ccccn2)CC1 (stereo not drawn),6.14
2,CC(C(=O)Nc1ccccc1)N1CCN(c2ccccn2)CC1 (stereo not drawn),7.75
3,O=C(CNC(=O)Cc1ccccc1)NCc1cccc(C(F)(F)F)c1,1.1
4,CCN(Cc1ccncc1)C(=O)c1cccs1,-1.7
5,O=C(CC1CCCC1)N1CCCC(Nc2cccc(F)c2)C1 (stereo not drawn),7.36
6,CC1CC(C)CN(C(=O)Cn2c(=O)n(CCCC(=O)NCc3ccco3)c(=O)c3sccc32)C1 (stereo not drawn),9.26
7,CCOc1cc2c(cc1OCC)C(c1ccccc1)N(c1ccccc1)C(=O)C2 (stereo not drawn),1.91
8,O=c1c2ccccc2nc(/C=C/c2ccc(O)cc2)n1CCc1ccccc1,4.64
9,COc1ccccc1-n1c(SCC(=O)N2CCOCC2)nc2ccccc2c1=O,-0.91
10,CCN(CC)C(=O)CSc1nc2ccccc2c(=O)n1-c1ccccc1OC,-9.96
11,O=c1c2ccccc2nc(N/N=C/c2ccc(O)cc2)n1O,18.1
12,CCn1c(/C=C/c2ccccc2)nc2ccccc2c1=O,10.4
13,CCn1c(/C=C/c2ccc(F)cc2)nc2ccccc2c1=O,8.84
14,C=CCn1c(C)nc2ccccc2c1=O,2.89
15,Cn1c(/C=C/c2ccccc2)nc2ccccc2c1=O,5.36
16,O=C(CSc1nncn1-c1ccccc1)Nc1ccccc1F,3.06
17,COc1ccccc1/C=C/C(=O)OCC(=O)N1CCN(S(=O)(=O)c2ccc(C)cc2C)CC1,6.05
18,CC(OC(=O)c1ccc(Cl)nc1)C(=O)Nc1ccc(S(=O)(=O)N2CCCC2)cc1 (stereo not drawn),4.67
19,C[C@@]12C(=O)N(CC3CC3)CC(=O)N1[C@H](C1CC1)[C@@H]1C(=O)N(c3ccccc3)C(=O)[C@@H]12,7.67
20,Cc1cc(C)n2c(SCC(=O)NCc3ccc4c(c3)OCO4)nnc2n1,11.5
21,CSCCC(NC(=O)c1ccccc1Br)C(=O)N1CCN(C/C=C/c2ccccc2)CC1 (stereo not drawn),9.7
